Bioassay records from PubChem BioAssay.
Sm TGR inh: blocks Schistosoma mansoni thioredoxin glutathione reductase; Q962Y6; purified TGR, DTNB reduction, TNB absorbance 405 nm; hit rate 3% among 360,000; Potency, µM (top dose mostly 114 µM), usual class: inhibitors; further: nearly all actives have a fitted effect of over 60% in size
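First, TGR (20 nM dispensed) and NADPH were mixed with compound. Second, a 15 min room-temperature incubation followed. Third, further NADPH and then DTNB were added to start the reaction. Finally, TNB absorbance was monitored kinetically.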
SARS PLpro yeast: SARS-CoV PLP inhibition in yeast | S. cerevisiae expressing SARS-CoV PLpro, growth rescue | Potency, µM (doses to about 32.9 µM), most hits filed as activators | hit rate 0.19% among 330,000 | AID 485353; calls by dose curve; further: nearly all actives have a fitted effect of over 55% in size
Pf growth 48h: inhibits P. falciparum growth in the first generation, 48 h; P. falciparum luciferase growth in erythrocytes, 48 h; Potency, µM (highest dose often 28.7 µM), most hits filed as inhibitors; hit rate 5.9% among 310,000; AID 504832
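Luciferase-expressing P. falciparum in infected erythrocytes (2% hematocrit, 0.1% parasitemia final) in RPMI 1640/0.5% Albumax were exposed to compound for 48 hours at 37 C, 5% CO2; growth read as luminescence.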
Pf growth 96h: P. falciparum growth inhibition at 96 hours; hit rate 6.9% among 320,000; Potency, µM (highest dose often 28.7 µM), hits mostly inhibitors; P. falciparum luciferase reporter growth, 96 h
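96 h incubation, 37 C, 5% CO2, of luciferase-reporter P. falciparum-infected RBCs (2% hematocrit, 0.05% parasitemia final) with test compounds; endpoint luminescence.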
A number is an active result; – = inactive; ? = inconclusive; · = not tested or not shown; [ ] = remark or other dose. Sampled rows, rich in hits. Any-hit rate of the full collection: about 12%. Unless noted, the call rests on the fitted dose curve; in most records, active means well fitted curve in the direction sought with a large enough effect; inconclusive means small, poorly fitted or top-dose-only effect, or another doubt; inactive means no such curve, though single readings can be large; an effect the other way counts as inactive or inconclusive.

SMILES | Sm TGR inh | SARS PLpro yeast | Pf growth 48h | Pf growth 96h
Cc1ccc(OC(C)C(=O)N2CCc3ccccc32)cc1 (configuration not stated) | – | – | 2.94µM | ·
O=C(CC1SC(N2CCOCC2)=NC1=O)Nc1ccccc1Cl (configuration not stated) | 45µM | – | – | –
CN(C)c1ccc(C2CC(c3ccccc3)=Nc3nc(-c4ccccc4)cn32)cc1 (configuration not stated) | ? | – | 8.3µM | 5.2µM
CCOCCCn1c(SC(C(=O)Nc2cc(C)ccc2C)c2ccccc2)nnc1-c1ccc(Cl)cc1 (configuration not stated) | – | – | 11.7µM | 9.28µM
O=C(Nc1ccc2oc(-c3cccnc3)nc2c1)c1ccc(Br)cc1 | – | · | · | ·
COc1cc(NS(=O)(=O)c2ccc(NC(=S)NC(=O)/C=C/c3ccco3)cc2)ncn1 | 39.8µM | – | ? | ?
CCN(CC)S(=O)(=O)c1ccc(O)c(C(=O)OCC(=O)NC23CC4CC(CC(C4)C2)C3)c1 | · | – | · | ·
COc1ccc(/C=C/C(=O)OCC(=O)c2c(C)[nH]c3ccccc23)cc1OC | – | – | ? | ?
Cc1ccc(C(=O)O)cc1NC(=S)NC(=O)Cc1ccccc1 | – | – | – | –
S=c1[nH]nc(CN2CCCCC2)n1Cc1ccccc1 | – | – | 3.7µM | –
Cc1ccc(-n2ncc(C(=O)NCc3ccco3)c2C2CCN(C(=O)OC(C)(C)C)CC2)cc1 | – | · | · | ·
COc1ccccc1NC(=O)c1cc(-c2ccc(C)o2)nc2ccccc12 | – | – | – | –
COc1ccc(CCNC(=O)C2CCCN(S(=O)(=O)c3cnc[nH]3)C2)cc1OC (configuration not stated) | – | – | · | 13µM
COc1ccc(S(=O)(=O)/N=C2/C=CC(=O)C(C)=C2C)cc1 | ? | – | ? | ?
Cc1ccccc1Cn1c(O)c(N=NC(=S)Nc2ccccc2F)c2ccccc21 | – | – | 1.5µM | –
Oc1ccc(Br)cc1CNc1cccc2cccnc12 | – | – | ? | 9.3µM
O=C(NCc1cccnc1)c1ccc(-c2cc(Cl)ccc2Cl)o1 | 40µM | – | ? | 12µM
Cc1cc(S(=O)(=O)Nc2nc(CN3CCOCC3)nc3sc4c(c23)CCCC4)ccc1F | – | – | · | ?
CCn1nc(C(=O)Nc2ccc(Cl)c(S(=O)(=O)N3CCOCC3)c2)c2ccccc2c1=O | – | – | 10.4µM | ?
Cc1cc(C)cc(-n2c(C)cc(/C=N/NC(=O)c3cccc([N+](=O)[O-])c3C)c2C)c1 | – | – | · | 12µM
CC(C)(C)OC(=O)n1cc(CCO)c2ccccc21 | – | – | ? | ?
CC(=O)Nc1ccc(NC(=O)C2CC(=O)N(Cc3ccccc3)C2)cc1 (configuration not stated) | – | – | – | ?
Cc1cc(C)nc(NS(=O)(=O)c2ccc(NC(=O)c3cccs3)cc2)n1 | – | – | – | –
CCc1ccc(NC(=O)Cn2c(=O)n(-c3ccc(Cl)c(Cl)c3)c(=O)c3c(C)c(C)sc32)cc1 | – | · | · | ·
CCN(CC)CCCN1C(=O)C(O)=C(C(=O)c2cc3ccccc3o2)C1c1ccccn1 (configuration not stated) | –[11.4 µM] | – | · | –
SMILES | Sm TGR inh | SARS PLpro yeast | Pf growth 48h | Pf growth 96h
O=C(c1cc2ccccc2o1)N1CCN(c2cccc(Cl)c2)CC1 | – | – | – | –
CS/C(=N\S(=O)(=O)c1cccs1)NC(=O)CSc1nc2ccccc2s1 | –[11.4 µM] | – | · | 6.6µM
CCN(CC)C1CC(=O)N(c2ccc(Br)cc2)C1=O (configuration not stated) | 7.1µM | – | – | ?
CC(=O)Nc1ccc(NC(=S)NC(=O)/C=C/c2ccco2)cc1 | 17.8µM | – | – | ?
COC(=O)CNC(=O)c1cc(-c2ccncc2)nc2ccc(C)cc12 | – | – | – | –
CC(C)(C)NC(=O)C(c1ccncc1)N(C(=O)Cn1nnc(-c2ccc(F)cc2)n1)c1ccc(F)cc1 (configuration not stated) | – | – | 2.6µM | –
O=C(CNCCO)Nc1ccc(F)c(Cl)c1 | – | – | – | –
O=C(NNC(=O)c1cc(OCC(F)(F)F)ccc1OCC(F)(F)F)c1cccc(C(F)(F)F)c1 | – | – | 15µM | ?
COc1ccc(-c2cc(C(=O)NC(C)c3ccccn3)c3ccccc3n2)cc1OC (configuration not stated) | – | – | ? | ?
CCOC(=O)c1[nH]ncc1CN1CCCC(C(=O)c2ccc(SC)cc2)C1 (configuration not stated) | – | – | ? | ?
O=C(Nc1ccc2oc(-c3cccnc3)nc2c1)c1ccc(Br)o1 | 28.2µM | – | · | ?
CC(C)C(C(=O)NCC1CCCO1)N(Cc1ccccc1)C(=O)CNS(=O)(=O)c1ccccc1 (configuration not stated) | 7.1µM | · | – | –
CC(=O)c1ccc(-c2cc([C@H]3[C@H]4C=CC[C@@H](C)[C@@H]4C(=O)N3Cc3ccccc3)ccc2F)cc1 | – | – | 12µM | ?
CCCCSCc1[nH]c(=O)[nH]c1C(=O)CCCCC(=O)OCC | ? | – | – | –
CNC[C@H](O)c1ccc(O)c(O)c1 | 14µM | – | – | –
COC(=O)c1ccc(NC(=S)NCCc2ccc(OC)cc2)cc1 | – | – | ? | –
COCCN1CCn2c(nc3cc(NC(=O)c4ccc(OC)cc4)ccc32)C1 | 16µM | ? | ? | ·
CC1CCN(c2c(NCC3CCC(C(=O)NCCc4ccc(Cl)cc4)CC3)c(=O)c2=O)CC1 (configuration not stated) | – | – | ? | ?
Cc1ccc(N2C(=O)c3ccccc3C2C(=O)c2ccc(O)cc2O)cc1 (configuration not stated) | ? | – | – | –
O=C(CNC(=O)c1ccccc1Cl)OCc1cc(=O)n2nc(C3CC3)sc2n1 | – | · | · | ·
Cc1ccc(-c2csc(-c3nc(-c4ccc(Br)s4)cs3)n2)cc1 | – | · | · | ·
CC(=O)c1ccc(NC(=S)NCc2cccnc2)cc1 | 40µM | – | – | ?
Cc1ccc(NS(=O)(=O)c2cc(-c3cnc(C4CC4)o3)ccc2C)cc1Cl | – | · | · | ·
CCN1CCCC1CNC(=O)Cn1nc(C)n2nc(-c3ccccc3)cc2c1=O (configuration not stated) | – | – | – | –
COc1ccc(-n2c(CCC(=O)O)ccc2-c2ccccc2)c(OC)c1 | 8.91µM | · | · | ·
SMILES | Sm TGR inh | SARS PLpro yeast | Pf growth 48h | Pf growth 96h
COc1ccc(N2C(=O)CN(Cc3cc(OC)c(OC)c(OC)c3)C2=S)cc1 | – | – | ? | –
CCn1ccnc1[C@@H]1C[C@H]2CN(Cc3ccccc3OC)C(=O)[C@]23CCCN13 | – | – | – | 9.3µM
CCOC(=O)c1c(NC(=O)c2ccc(S(=O)(=O)N3CCC(C)CC3)cc2)sc2c1CCN(CC)C2 | – | · | · | ·
COc1ccc(CCNC(=O)c2cnn(-c3ccc(F)cc3)c2C2CCN(C(=O)OC(C)(C)C)CC2)c(OC)c1 | – | · | · | ·
CCN1CCN(C(c2ccc(SC)cc2)c2c(O)cc(C)n(CCOC)c2=O)CC1 (configuration not stated) | 7.08µM | · | · | ·
CC(C)CCSc1cc(NCCO)c([N+](=O)[O-])c2nonc12 | 2.51µM | – | – | –
COc1ccc(C(=O)CC(=O)c2ccc(OC)cc2)cc1 | – | – | – | –
